PubChem BioAssay (NCATS)
“And” between values parts separate entries of the source, which are not always exact repeats. Equal values may be shown once. Unmarked numbers belong to inactive results. Results filed as inconclusive are left out. A call without a number means that no potency is given here. The source made the active and inactive calls. Unless noted, calls come from the whole dose curve; as a rule, active = well fitted curve in the direction sought with a large enough effect; inconclusive = small, poorly fitted or top-dose-only effect, or another doubt; inactive = no such curve, though single readings can be large; an effect the other way counts as inactive or inconclusive.

How the values were obtained:
[1] = qHTS to identify inhibitors of the type 1 interferon - major histocompatibility complex class I in skeletal muscle: primary screen against the NCATS Pharmaceutical Collection (AID 1347407);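 note: luminescence of HiBiT knocked into endogenous HLA-B as interferon-induced MHC class I level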
Outline: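 Immortalized human myoblasts (C25cl48) with HiBiT knocked into endogenous HLA-B*08:01 were stimulated with 4 ng/ml IFN-beta and treated with compounds (8-point, 1:5, top 46 uM final) for 24 h at 37 C; HiBiT lytic luminescence read.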

[2] = biological target: Protein phosphatase 1D (Homo sapiens) (UniProt O15297); experiment: RapidFire Mass Spectrometry qHTS Assay for Modulators of WT P53-Induced Phosphatase 1 (WIP1) (AID 1347424);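 note: amount of dephosphorylated VEPPL-S-QETFS peptide product formed by WIP1; series mostly up to about 63 µM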
Outline: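 RapidFire mass spectrometry measured dephosphorylated peptide after 5 min room-temperature reaction of 2 uM VEPPL-pS-QETFS with 10 nM WIP1 (50 mM Tris-HCl pH 7.5, 30 mM MgCl2, 0.1 mM EGTA, BSA), following 1 hr compound preincubation; 1 uM isotope-labelled product standard.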

[3] = biological target: Protein phosphatase 1D (Homo sapiens) (UniProt O15297); experiment: Rhodamine-PBP qHTS Assay for Modulators of WT P53-Induced Phosphatase 1 (WIP1) (AID 1347425)
Outline: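 5 nM WIP1 + 10 uM Rh-PBP, 50 mM Tris pH 7.5, 30 mM MgCl2, 1 mM TCEP, 0.1 mM EGTA, BSA; cpds pinned, 1 hr RT; + 10 uM phosphopeptide; fluorescence 1-min reads x 11 min; delta = f1 - f0.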

[4] = Primary qHTS for inhibitors of SARS-S pseudo-typed particle cell entry (AID 1479145; calls by dose curve; note: nearly all actives have a fitted effect of over 45% in size)
[5] = Primary qHTS for Huh7 cytotoxicity: counterscreen for inhibitors of MERS-S pseudotyped particle cell entry (AID 1479147; calls by dose curve)
[6] = Primary qHTS for inhibitors of MERS-S pseudo-typed particle cell entry (AID 1479149; calls by dose curve; note: nearly all actives have a fitted effect of over 60% in size)
[7] = Primary qHTS for Vero E6 cytotoxicity: counterscreen for inhibitors of SARS-S pseudo-typed particle cell entry (AID 1479150; calls by dose curve)
[8] = Primary qHTS for inhibitors of La Crosse Virus (LACV) - induced cell death in SH-SY5Y cells (AID 1508616);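 note: top concentration of the series differs between compounds; higher means more rescue of cells from virus-induced death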
Outline: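 SH-SY5Y, 6000 cells/well; cpd via pin tool in DMSO; LACV 0.01 MOI; 6 d 37C 5% CO2; ATPLite, 5 min RT; luminescence normalized to ±virus DMSO controls.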

[9] = biological target: Calcium and integrin-binding protein 1 (Homo sapiens) (UniProt Q99828); experiment: Primary qHTS for Identification of Calcium Integrin Binding Protein 1 (CIB1) Competitor (AID 1508620);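 note: GST tagged CIB1 binding a fluorescein labelled alphaIIb integrin peptide tracer; top concentration of the series differs between compounds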
Outline: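 CIB1-GST (1 uM final) and compound incubated 15 min at room temperature before adding FITC-alphaIIb peptide tracer (100 nM final). Competition for binding read by fluorescence polarization (ex 480, em 540) after another 15 min at room temperature.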

[10] = Validation qHTS assay for inhibitors of Activation Induced Cytidine Deaminase (AID): UDG Counterscreen signal (AID 1347427)
Outline: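 Fluorescence at 560 nm excitation, 665 nm emission reports UDG signal after 250 mM NaOH (2x) addition and 30 min. Enzymes (AID 1 uM, UDG 2 U/mL, at 4/3x) preincubated 10 min with compound, then 4 h with 4x 250 nM DJC20/DJC23 substrate at room temperature.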

[11] = qHTS to identify inhibitors of the type 1 interferon - major histocompatibility complex class I in skeletal muscle: primary screen against the NCATS LOPAC collection (AID 1347405);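 note: lytic HiBiT luminescence reporting HLA-B protein level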
Outline: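 First, engineered myoblasts carrying HLA-B-HiBiT were seeded in medium lacking dexamethasone with 4 ng/ml IFN-beta. After 1 hr, compounds were pinned in (top 46 uM final, 7 points). After 24 hrs at 37 C, luminescence was measured following 10 min lysis.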

[12] = qHTS for inhibitors of adenylyl cyclases using a fission yeast platform: a pilot screen against the NCATS LOPAC library (AID 1347410)
Outline: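 S. pombe CHP2027 (AC9-GNAS-PDE4D2) carrying a PKA-repressed fbp1-GFP reporter was exposed to LOPAC compounds (final up to 57 µM) for 18 h at 30C in the dark, in EMM with histidine, lysine and uracil; GFP gain-of-signal read by laser scanning cytometry.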

[13] = qHTS to identify inhibitors of the type 1 interferon - major histocompatibility complex class I in skeletal muscle: primary screen against the NCATS Mechanism Interrogation Plate v5.0 (MIPE) Libary (AID 1347411); note: nearly all actives have a fitted effect of over 65% in size
Outline: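 Seed engineered human myoblasts (HLA-B HiBit) in medium without dexamethasone containing 4 ng/ml IFN-beta; after 1 hr add compound titrations (top 46 uM final). Incubate 24 hrs at 37 C, lyse 10 min with HiBiT reagent, read luminescence.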

[14] = biological target: Single-stranded DNA cytosine deaminase (Homo sapiens) (UniProt Q9GZX7); experiment: Validation qHTS assay for inhibitors of Activation Induced Cytidine Deaminase (AID): AID signal (AID 1347429)
Outline: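 Steps: dispense AID with UDG; pin-transfer compound up to 114 uM final; add DJC20/DJC23 substrate and hold 4 hr at room temperature; add NaOH, hold 30 min; read FRET signal (540/590 nm).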

[15] = biological target: Calcium and integrin-binding protein 1 (Homo sapiens) (UniProt Q99828); experiment: Validation qHTS for Identification of Calcium Integrin Binding protein 1 (CIB1) Competitor (AID 1508618)
Outline: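 Displacement of FITC-alphaIIb peptide (100 nM) from CIB1-GST (1 uM) is monitored by polarization in quantitative HTS format; buffer carries 5 mM CaCl2 and 125 mM NaCl at pH 7.4, incubations are at room temperature.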

[16] = Confirmatory qHTS for VERO E6 Cytotoxicity Assay: Counterscreen for SARS-CoV-2 CPE Assay (AID 1508605; calls by dose curve; note: series mostly up to about 20 µM; nearly all actives have a fitted effect of over 60% in size)
[17] = Confirmatory qHTS for small molecule stabilizers of the endoplasmic reticulum resident proteome: Secreted ER Calcium Modulated Protein (SERCaMP) assay (AID 1508628); note: potency is the fitted concentration of half-maximal effect; nearly all actives have a fitted effect of over 40% in size
Outline: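 Reporter secretion upon ER calcium depletion (100 nM thapsigargin, 4 h, 37C) is measured as medium luminescence with coelenterazine, after 16 h compound pretreatment of SH-SY5Y-GLuc-SERCaMP cells; primary at three concentrations up to 38.3 uM, follow-up at 11 (up to 76.6 uM).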

Sequence of Protein phosphatase 1D (Homo sapiens) (O15297 whole entry, looked up): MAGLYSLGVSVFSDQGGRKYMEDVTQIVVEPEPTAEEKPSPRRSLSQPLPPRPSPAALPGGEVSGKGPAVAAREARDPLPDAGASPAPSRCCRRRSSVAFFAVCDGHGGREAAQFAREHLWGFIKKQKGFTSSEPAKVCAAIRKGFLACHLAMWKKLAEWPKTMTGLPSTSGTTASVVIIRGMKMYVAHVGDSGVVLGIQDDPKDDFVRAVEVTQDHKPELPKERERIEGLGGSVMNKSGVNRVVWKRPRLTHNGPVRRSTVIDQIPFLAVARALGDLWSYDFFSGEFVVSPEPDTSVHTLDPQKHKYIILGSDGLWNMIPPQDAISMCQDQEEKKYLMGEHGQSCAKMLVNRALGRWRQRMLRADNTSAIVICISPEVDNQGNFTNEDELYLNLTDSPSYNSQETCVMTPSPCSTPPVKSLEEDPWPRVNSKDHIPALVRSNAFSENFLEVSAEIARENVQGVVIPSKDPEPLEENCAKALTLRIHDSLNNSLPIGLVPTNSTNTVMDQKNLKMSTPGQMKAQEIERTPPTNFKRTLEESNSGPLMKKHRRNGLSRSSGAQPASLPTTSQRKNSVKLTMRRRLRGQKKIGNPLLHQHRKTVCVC
Sequence of Calcium and integrin-binding protein 1 (Homo sapiens) (Q99828 whole entry, looked up): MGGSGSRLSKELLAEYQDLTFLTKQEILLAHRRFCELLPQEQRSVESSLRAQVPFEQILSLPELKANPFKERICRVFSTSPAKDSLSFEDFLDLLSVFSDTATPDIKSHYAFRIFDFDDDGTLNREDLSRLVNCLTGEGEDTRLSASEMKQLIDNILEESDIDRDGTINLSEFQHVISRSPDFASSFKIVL
Sequence of Single-stranded DNA cytosine deaminase (Homo sapiens) (Q9GZX7 whole entry, looked up): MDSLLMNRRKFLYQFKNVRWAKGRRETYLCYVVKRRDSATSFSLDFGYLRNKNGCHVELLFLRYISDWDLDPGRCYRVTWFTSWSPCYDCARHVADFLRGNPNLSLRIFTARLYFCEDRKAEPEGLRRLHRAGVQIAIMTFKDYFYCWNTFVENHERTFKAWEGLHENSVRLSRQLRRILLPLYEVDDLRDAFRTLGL

Compound	Potency [1]	Potency [2]	outcome [3]	Potency [4]	Potency [5]	Potency [6]	Potency [7]	outcome [8]	Potency [9]	outcome [10]	outcome [11]	outcome [12]	Potency [13]	outcome [14]	outcome [15]	Potency [16]	Potency [17]
COP(=S)(OC)Oc1ccc(S(=O)(=O)N(C)C)cc1	inactive	inactive	inactive	inactive	inactive	inactive	inactive	inactive	inactive								
COC1CC(=C(c2cccs2)c2cccs2)C[N+](C)(C)C1 (centres undefined)	inactive	inactive	inactive	inactive	inactive	inactive	inactive	inactive									
C[C@]12CC[C@H]3[C@@H](CCC4=CC(=O)CC[C@@H]43)[C@@H]1CC[C@@H]2OC(=O)CCC1CCCCC1	inactive	inactive	inactive	inactive	inactive	inactive	inactive	inactive									
CCCCC/C=C\C/C=C\C/C=C\C/C=C\CCCC(=O)NCC(=O)O	inactive	inactive	inactive					inactive	inactive	inactive							
CC(C)c1cccc(C(C)C)c1O	inactive	inactive		inactive	inactive	inactive	inactive	inactive	inactive	inactive	inactive	inactive	inactive	inactive	inactive		
C#CC(O)(C=CCl)CC (centres undefined)	inactive	inactive	inactive	inactive	inactive	inactive	inactive	inactive									
O=P1(N(CCCl)CCCl)NCCCO1 (centres undefined)	inactive		inactive	inactive	inactive	inactive	inactive	inactive	inactive	inactive	inactive	inactive	inactive	inactive	inactive		
CCC(C)C(C)(COC(N)=O)COC(N)=O (centres undefined)	inactive	inactive	inactive	inactive	inactive	inactive	inactive	inactive	inactive								
O=C(CCCN1CCC2(CC1)C(=O)NCN2c1ccccc1)c1ccc(F)cc1	inactive	inactive	inactive	inactive					inactive	inactive	inactive	inactive		inactive	inactive	inactive	5.62 µM (active) and 2.24 µM (active) and 3.16 µM (active)
COc1ccc2c(c1OC)C(=O)O[C@H]2[C@@H]1c2cc3c(cc2CCN1C)OCO3	inactive	inactive		inactive	inactive	inactive	inactive	inactive		inactive	inactive	inactive		inactive	inactive		
C=CCC1(C(C)CC)C(=O)NC(=O)NC1=O (centres undefined)	inactive	inactive	inactive	inactive	inactive	inactive	inactive	inactive	inactive								
